# Assay results published in PubChem BioAssay (EPA / NIEHS).
# Records with an inconclusive call do not appear. More than one record can exist for a structure, and the calls need not agree. Activity calls are given as the source filed them. Rule for the calls, unless noted: active = hit-call score of the fitted dose curve at least 0.9, where 1 is the maximum; inactive = score below 0.9.
# Legend:
# [1] = biological target: Myc proto-oncogene protein (Homo sapiens) (UniProt P01106); assay: ATG_Myc_CIS: Attagene CIS-FACTORIAL HepG2 Assay for human Myelocytomatosis (Myc) Proto-Oncogene Transcription Factor (AID 2282990); conditions: HepG2, Attagene cis-reporter transcription factor activity; actives raise or lower the signal
# Myc proto-oncogene protein (Homo sapiens), sequence (P01106 whole entry, looked up): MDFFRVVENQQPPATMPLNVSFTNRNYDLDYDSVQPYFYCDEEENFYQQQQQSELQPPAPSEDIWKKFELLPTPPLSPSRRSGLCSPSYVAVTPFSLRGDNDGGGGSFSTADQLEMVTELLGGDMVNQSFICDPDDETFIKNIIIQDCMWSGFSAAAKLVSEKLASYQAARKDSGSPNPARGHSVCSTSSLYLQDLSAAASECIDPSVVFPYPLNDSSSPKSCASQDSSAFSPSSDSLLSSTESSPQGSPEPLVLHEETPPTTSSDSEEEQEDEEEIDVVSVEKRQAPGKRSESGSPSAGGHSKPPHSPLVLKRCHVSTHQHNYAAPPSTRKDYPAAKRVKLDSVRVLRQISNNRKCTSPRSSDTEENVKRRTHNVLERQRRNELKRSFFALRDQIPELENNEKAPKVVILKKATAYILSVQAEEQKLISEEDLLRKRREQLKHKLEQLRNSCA
# How it was run: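 HepG2, transient MRTU transfection (cis promoters, endogenous TFs); 24 h dosing; TriZol RNA → oligo(dT) RT → PCR → 6-FAM primer extension → HpaI cut → CE. Bidirectional fit vs DMSO.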
# [2] = ATG_NF_kB_CIS: Attagene CIS-FACTORIAL HepG2 Assay for human Nuclear Factor Kappa B (NF-kB) (AID 2282991); conditions: HepG2 Attagene cis-factorial NF-kB reporter mRNA; actives raise or lower the signal
# How it was run: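 Fluorescence of labelled RT-PCR products separated by capillary electrophoresis gives reporter mRNA levels from transfected HepG2 cells exposed 24 h; values are fitted in both directions relative to DMSO.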
# [3] = ATG_NRF2_ARE_CIS: Attagene CIS-FACTORIAL HepG2 Assay for human Nuclear Factor Erythroid 2 Related Factor 2 (NFR2) response to Antioxidant Response Elements (ARE) (AID 2282992); conditions: HepG2 Attagene ARE/NRF2 reporter, transcription factor activity; actives raise or lower the signal
# How it was run: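 Endogenous transcription factor activity in human liver HepG2 cells is tracked via a cis-element-driven reporter within a multiplexed set. mRNA induction is read by RT-PCR and capillary electrophoresis after 24 h, with DMSO as baseline.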
# [4] = biological target: Cellular tumor antigen p53 (Homo sapiens) (UniProt P04637); assay: ATG_p53_CIS: Attagene CIS-FACTORIAL HepG2 Assay for human p53 Transcription Factor (AID 2282994); conditions: HepG2 p53 cis-element reporter, Attagene mRNA; actives raise or lower the signal
# Cellular tumor antigen p53 (Homo sapiens), sequence (P04637 whole entry, looked up, the tested form may be a part): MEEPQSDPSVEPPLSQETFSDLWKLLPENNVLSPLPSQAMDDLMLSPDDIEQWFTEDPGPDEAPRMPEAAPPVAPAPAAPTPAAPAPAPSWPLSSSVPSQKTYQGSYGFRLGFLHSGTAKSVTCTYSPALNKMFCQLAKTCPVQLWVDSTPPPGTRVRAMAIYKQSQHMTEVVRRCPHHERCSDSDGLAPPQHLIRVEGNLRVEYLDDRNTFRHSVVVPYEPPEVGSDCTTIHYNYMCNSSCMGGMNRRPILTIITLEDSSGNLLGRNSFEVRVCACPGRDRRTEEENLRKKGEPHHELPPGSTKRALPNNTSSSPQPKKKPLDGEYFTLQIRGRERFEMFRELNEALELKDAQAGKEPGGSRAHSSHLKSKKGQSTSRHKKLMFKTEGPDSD
# How it was run: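 Steps: transfect HepG2 with multiplexed cis reporter constructs; dose chemicals 24 h; extract RNA, reverse-transcribe, PCR-amplify reporter sequences; FAM-label, HpaI-digest, resolve fragments by CE. Activity fitted both directions relative to DMSO.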
# [5] = BSK_3C_TissueFactor: BioMAP Diversity Plus: 3C Assay for Tissue Factor Biomarker Activity (AID 2282997); conditions: BioMAP 3C HUVEC, tissue factor biomarker readout; actives raise or lower the signal
# How it was run: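 HUVEC, 3C system, 24 h post-dose; Tissue Factor by ELISA; bidirectional fit vs DMSO baseline.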
# [6] = BSK_3C_uPAR: BioMAP Diversity Plus: 3C Assay for Urokinase-type plasminogen activator receptor (uPAR) Biomarker Activity (AID 2282998); conditions: BioMAP 3C HUVEC, uPAR biomarker ELISA; actives raise or lower the signal
# How it was run: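 HUVEC primary cells; 24 h post-dose; uPAR by ELISA; gain or loss of signal fitted bidirectionally vs DMSO baseline.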
# [7] = BSK_3C_VCAM1: BioMAP Diversity Plus: 3C Assay for Vascular cell adhesion molecule 1 (VCAM1) Biomarker Activity (AID 2282999); conditions: BioMAP 3C HUVEC, VCAM1 ELISA, cytokine-stimulated; actives raise or lower the signal
# How it was run: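 Activity fitted in both directions relative to DMSO, with ELISA measurement of the surface marker on primary HUVEC (3C) at 24 h post-treatment; parallel SRB staining (0.1% SRB, TCA-fixed, 560 nm) flagged overt cytotoxicity.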
# [8] = BSK_4H_Eotaxin3: BioMAP Diversity Plus: 4H Assay for Eotaxin 3 Biomarker Activity (AID 2283000); conditions: primary human endothelial cells (HUVEC); actives raise or lower the signal;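 note: CCL26 protein level quantified by ELISA in parallel with SRB cytotoxicity check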
# How it was run: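 Readout is Eotaxin-3 (CCL26) level by ELISA in primary human umbilical vein endothelial cells harvested 24 h after chemical exposure; activity fitted in both directions against DMSO control.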
# [9] = biological target: human Peroxisome Proliferator-activated Receptor alpha (PPARa), PPARA (gene 5465) (UniProt Q07869); assay: ATG_PPARa_TRANS: Attagene TRANS-FACTORIAL HepG2 Assay for human Peroxisome Proliferator-activated Receptor alpha (PPARa) (AID 2283001; active = hit-call score of the fitted dose curve at least 0.9, where 1 is the maximum)
# human Peroxisome Proliferator-activated Receptor alpha (PPARa), PPARA (gene 5465), sequence (Q07869 whole entry, looked up, the tested form may be a part): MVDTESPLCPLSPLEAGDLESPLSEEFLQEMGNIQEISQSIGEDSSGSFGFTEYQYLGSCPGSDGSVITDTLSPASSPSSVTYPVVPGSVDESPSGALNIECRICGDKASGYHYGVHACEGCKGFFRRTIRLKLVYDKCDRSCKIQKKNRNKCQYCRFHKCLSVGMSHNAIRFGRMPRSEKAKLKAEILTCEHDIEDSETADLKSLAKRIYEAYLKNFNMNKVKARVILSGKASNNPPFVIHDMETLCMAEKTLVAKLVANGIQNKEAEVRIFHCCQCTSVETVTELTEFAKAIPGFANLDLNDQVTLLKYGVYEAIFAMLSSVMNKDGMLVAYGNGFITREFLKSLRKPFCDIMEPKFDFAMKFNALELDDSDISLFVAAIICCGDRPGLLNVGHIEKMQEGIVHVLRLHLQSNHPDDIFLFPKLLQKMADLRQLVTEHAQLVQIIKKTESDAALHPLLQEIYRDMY
# How it was run: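 Transfected HepG2 cells treated with test chemical for 24 h. RNA isolated, reverse-transcribed with oligo(dT), PCR-amplified, FAM-labelled and HpaI-digested. Fragments sized by capillary electrophoresis; gain-of-signal fit relative to DMSO.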
# [10] = biological target: human Peroxisome Proliferator-activated Receptor delta (PPARd), PPARD (gene 5467) (UniProt Q03181); assay: ATG_PPARd_TRANS: Attagene TRANS-FACTORIAL HepG2 Assay for human Peroxisome Proliferator-activated Receptor delta (PPARd) (AID 2283002; active = hit-call score of the fitted dose curve at least 0.9, where 1 is the maximum)
# human Peroxisome Proliferator-activated Receptor delta (PPARd), PPARD (gene 5467), sequence (Q03181 whole entry, looked up, the tested form may be a part): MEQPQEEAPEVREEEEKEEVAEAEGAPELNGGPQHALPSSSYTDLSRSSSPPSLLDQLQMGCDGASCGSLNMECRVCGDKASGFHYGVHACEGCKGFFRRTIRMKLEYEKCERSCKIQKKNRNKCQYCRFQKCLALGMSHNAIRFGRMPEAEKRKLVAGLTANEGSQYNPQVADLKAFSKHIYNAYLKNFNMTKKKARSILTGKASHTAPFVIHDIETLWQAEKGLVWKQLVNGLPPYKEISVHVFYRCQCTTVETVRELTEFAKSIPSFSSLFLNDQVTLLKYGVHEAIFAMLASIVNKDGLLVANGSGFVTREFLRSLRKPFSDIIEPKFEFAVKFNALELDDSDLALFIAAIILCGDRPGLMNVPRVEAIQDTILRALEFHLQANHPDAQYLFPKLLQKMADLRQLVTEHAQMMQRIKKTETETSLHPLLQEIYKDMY
# How it was run: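 Transient HepG2 transfection (multiple GAL4-UAS RTUs, chimeric receptor-Gal4); 24 h dosing; total RNA → oligo(dT) RT → PCR → 6-FAM primer extension → HpaI cut → CE. Positive direction vs DMSO.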
# [11] = read-out: Intercellular Adhesion Molecule 1 (ICAM1), ICAM1 (gene 3383); assay: BSK_3C_ICAM1: BioMAP Diversity Plus: 3C Assay for Intercellular Adhesion Molecule 1 (ICAM1) Biomarker Activity (AID 2283003); conditions: primary human endothelial cells (HUVEC); actives raise or lower the signal
# How it was run: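 ELISA read-out of ICAM-1; HUVEC (primary human), 3C system, 24 h post-dosing; bidirectional fit vs DMSO baseline.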
# [12] = biological target: human Retinoic Acid Receptor beta (RARb), RARB (gene 5915) (UniProt P10826); assay: ATG_RARb_TRANS: Attagene TRANS-FACTORIAL HepG2 Assay for human Retinoic Acid Receptor beta (AID 2283004; active = hit-call score of the fitted dose curve at least 0.9, where 1 is the maximum)
# human Retinoic Acid Receptor beta (RARb), RARB (gene 5915), sequence (P10826 whole entry, looked up, the tested form may be a part): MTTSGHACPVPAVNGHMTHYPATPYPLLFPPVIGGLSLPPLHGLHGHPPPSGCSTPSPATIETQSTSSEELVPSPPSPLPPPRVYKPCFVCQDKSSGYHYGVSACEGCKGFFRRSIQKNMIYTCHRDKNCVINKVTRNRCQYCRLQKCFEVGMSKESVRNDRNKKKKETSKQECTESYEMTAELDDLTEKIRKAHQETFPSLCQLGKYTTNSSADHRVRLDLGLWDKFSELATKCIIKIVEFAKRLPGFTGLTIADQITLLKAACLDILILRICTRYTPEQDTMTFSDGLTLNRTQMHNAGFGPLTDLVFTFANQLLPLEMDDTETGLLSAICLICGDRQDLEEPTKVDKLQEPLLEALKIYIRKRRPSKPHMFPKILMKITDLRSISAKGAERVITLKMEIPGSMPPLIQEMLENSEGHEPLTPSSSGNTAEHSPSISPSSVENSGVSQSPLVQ
# How it was run: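 Readout is reporter mRNA induction: RNA reverse-transcribed, PCR-amplified, FAM-labelled, HpaI-cut and resolved by capillary electrophoresis. Transiently transfected HepG2 cells carrying exogenous NR–Gal4 chimeras were dosed for 24 h; activity fitted upward relative to DMSO.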
# [13] = biological target: Retinoic acid receptor alpha (Homo sapiens) (UniProt P10276); assay: ATG_RARa_TRANS: Attagene TRANS-FACTORIAL HepG2 Assay for human Retinoic Acid Receptor alpha (RARa) (AID 2283005; active = hit-call score of the fitted dose curve at least 0.9, where 1 is the maximum)
# Retinoic acid receptor alpha (Homo sapiens), sequence (P10276 whole entry, looked up, the tested form may be a part): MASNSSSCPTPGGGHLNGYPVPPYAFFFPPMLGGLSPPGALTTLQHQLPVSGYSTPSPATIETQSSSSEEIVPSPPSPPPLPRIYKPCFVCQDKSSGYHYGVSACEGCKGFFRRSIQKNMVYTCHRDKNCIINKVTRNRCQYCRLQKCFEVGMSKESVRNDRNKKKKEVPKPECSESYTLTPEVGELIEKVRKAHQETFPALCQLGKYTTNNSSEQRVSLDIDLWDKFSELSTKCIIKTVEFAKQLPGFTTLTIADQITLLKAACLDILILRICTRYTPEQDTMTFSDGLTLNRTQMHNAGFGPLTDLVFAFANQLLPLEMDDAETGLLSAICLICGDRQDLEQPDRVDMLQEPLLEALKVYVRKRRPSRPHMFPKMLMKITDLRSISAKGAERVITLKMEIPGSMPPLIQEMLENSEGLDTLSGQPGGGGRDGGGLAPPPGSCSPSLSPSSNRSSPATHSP
# How it was run: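 Reporter transcripts, measured by RT-PCR with fluorescent labeling and capillary electrophoresis after 24 h dosing, reflect activity of an exogenous human RARa–GAL4 fusion in transiently transfected HepG2. Fitted for increase relative to DMSO.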
# [14] = BSK_3C_Proliferation: Cell Proliferation Assessment in the BioMAP Diversity Plus: 3C Assay (AID 2283006); conditions: primary human endothelial cells (HUVEC);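 for AC50: potency may reflect either rise or fall in cell number versus DMSO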
# How it was run: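 HUVEC, sub-confluent; 48 h chemical exposure; 10% TCA fix, 0.1% SRB stain, A560 total protein. Gain or loss of signal fitted both directions vs DMSO control.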
# [15] = biological target: Nuclear receptor subfamily 1 group I member 2 (Homo sapiens) (UniProt O75469); assay: ATG_PXR_TRANS: Attagene TRANS-FACTORIAL HepG2 Assay for human Pregnane X Receptor (PXR) (AID 2283008; active = hit-call score of the fitted dose curve at least 0.9, where 1 is the maximum)
# Nuclear receptor subfamily 1 group I member 2 (Homo sapiens), sequence (O75469 whole entry, looked up, the tested form may be a part): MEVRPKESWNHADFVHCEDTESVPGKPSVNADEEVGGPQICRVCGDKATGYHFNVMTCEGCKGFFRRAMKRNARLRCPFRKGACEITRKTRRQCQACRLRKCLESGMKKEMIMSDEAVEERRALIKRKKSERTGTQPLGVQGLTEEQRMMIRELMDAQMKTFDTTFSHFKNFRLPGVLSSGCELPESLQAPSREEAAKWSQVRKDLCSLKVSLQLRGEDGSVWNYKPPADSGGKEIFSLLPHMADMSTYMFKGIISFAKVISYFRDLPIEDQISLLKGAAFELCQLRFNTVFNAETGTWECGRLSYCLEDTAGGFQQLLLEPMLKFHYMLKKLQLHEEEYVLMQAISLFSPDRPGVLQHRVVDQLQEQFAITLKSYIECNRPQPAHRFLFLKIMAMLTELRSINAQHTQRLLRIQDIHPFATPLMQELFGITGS
# How it was run: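 HepG2 transfected (FuGene 6) with GAL4-UAS reporter units + PXR-Gal4 chimera; dosed 24 h. Total RNA → oligo(dT) RT → PCR → 6-FAM primer extension → HpaI cut → CE. Gain-of-signal vs DMSO.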
# [16] = biological target: human RAR-related Orphan Receptor beta (RORb), RORB (gene 6096) (UniProt Q92753); assay: ATG_RORb_TRANS: Attagene TRANS-FACTORIAL HepG2 Assay for human RAR-related Orphan Receptor beta (RORb) (AID 2283010; active = hit-call score of the fitted dose curve at least 0.9, where 1 is the maximum)
# human RAR-related Orphan Receptor beta (RORb), RORB (gene 6096), sequence (Q92753 whole entry, looked up, the tested form may be a part): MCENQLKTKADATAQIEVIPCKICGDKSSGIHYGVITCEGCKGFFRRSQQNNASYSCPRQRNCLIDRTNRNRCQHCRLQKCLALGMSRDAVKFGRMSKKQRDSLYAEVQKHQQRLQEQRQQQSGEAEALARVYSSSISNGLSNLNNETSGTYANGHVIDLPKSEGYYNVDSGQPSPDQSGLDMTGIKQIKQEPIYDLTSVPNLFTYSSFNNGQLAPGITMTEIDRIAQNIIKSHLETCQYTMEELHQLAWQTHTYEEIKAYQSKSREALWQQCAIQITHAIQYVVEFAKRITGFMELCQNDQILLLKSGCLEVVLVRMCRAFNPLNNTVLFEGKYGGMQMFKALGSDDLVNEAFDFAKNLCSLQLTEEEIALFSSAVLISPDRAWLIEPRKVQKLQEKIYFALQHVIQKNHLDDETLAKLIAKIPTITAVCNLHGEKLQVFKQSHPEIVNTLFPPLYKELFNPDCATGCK
# How it was run: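 HepG2, transient MRTU transfection (GAL4-UAS reporters, exogenous NR-Gal4 chimeras); 24 h compound exposure; total RNA → RT-PCR → 6-FAM primer extension → HpaI digest → CE fluorescence. Positive direction vs DMSO baseline.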
# [17] = biological target: Peroxisome proliferator-activated receptor gamma (Homo sapiens) (UniProt P37231); assay: ATG_PPARg_TRANS: Attagene TRANS-FACTORIAL HepG2 Assay for human Peroxisome Proliferator-activated Receptor-gamma (PPARg) (AID 2283007; active = hit-call score of the fitted dose curve at least 0.9, where 1 is the maximum)
# Peroxisome proliferator-activated receptor gamma (Homo sapiens), sequence (P37231 whole entry, looked up): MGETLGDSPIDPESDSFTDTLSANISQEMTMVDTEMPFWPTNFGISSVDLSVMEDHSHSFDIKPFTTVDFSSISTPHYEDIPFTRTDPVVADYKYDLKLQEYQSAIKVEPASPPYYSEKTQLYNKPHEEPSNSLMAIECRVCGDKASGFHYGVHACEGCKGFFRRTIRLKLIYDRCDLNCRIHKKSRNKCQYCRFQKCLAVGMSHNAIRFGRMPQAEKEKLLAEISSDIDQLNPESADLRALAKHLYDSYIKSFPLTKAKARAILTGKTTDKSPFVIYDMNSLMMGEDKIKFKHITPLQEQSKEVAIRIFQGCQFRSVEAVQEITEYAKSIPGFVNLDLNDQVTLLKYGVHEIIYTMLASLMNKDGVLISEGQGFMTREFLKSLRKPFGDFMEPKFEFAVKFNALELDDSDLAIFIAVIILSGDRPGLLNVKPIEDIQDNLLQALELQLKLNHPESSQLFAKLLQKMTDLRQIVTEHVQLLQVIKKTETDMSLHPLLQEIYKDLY
# How it was run: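 Twenty-four hours after chemical dosing of transiently transfected HepG2 cells, isolated RNA was converted to cDNA, reporter sequences amplified and 6-FAM-labelled, then HpaI-digested and analysed by capillary electrophoresis. Signal increase against DMSO was fitted.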
# [18] = biological target: human Retinoic Acid Receptor gamma (RARg), RARG (gene 5916) (UniProt P13631); assay: ATG_RARg_TRANS: Attagene TRANS-FACTORIAL HepG2 Assay for human Retinoic Acid Receptor gamma (RARg) (AID 2283009; active = hit-call score of the fitted dose curve at least 0.9, where 1 is the maximum)
# human Retinoic Acid Receptor gamma (RARg), RARG (gene 5916), sequence (P13631 whole entry, looked up, the tested form may be a part): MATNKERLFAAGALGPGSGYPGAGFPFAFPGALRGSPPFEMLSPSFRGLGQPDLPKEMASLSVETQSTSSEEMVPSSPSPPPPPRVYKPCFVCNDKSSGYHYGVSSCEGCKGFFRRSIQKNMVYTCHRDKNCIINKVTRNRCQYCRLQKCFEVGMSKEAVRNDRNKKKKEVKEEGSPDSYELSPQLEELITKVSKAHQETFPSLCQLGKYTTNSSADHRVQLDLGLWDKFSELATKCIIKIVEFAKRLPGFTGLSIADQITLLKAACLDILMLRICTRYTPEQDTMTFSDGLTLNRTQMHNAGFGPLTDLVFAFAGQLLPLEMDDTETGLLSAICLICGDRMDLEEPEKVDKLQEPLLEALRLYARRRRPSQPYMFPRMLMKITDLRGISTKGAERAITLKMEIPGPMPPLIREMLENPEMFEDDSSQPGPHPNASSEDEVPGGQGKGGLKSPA
# How it was run: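 Readout: reporter transcript levels via RT-PCR, 6-FAM primer-extension labelling, HpaI digestion and capillary electrophoresis. Cells: HepG2 carrying transfected RARg-GAL4 chimera plus UAS reporter set. Dosing 24 h; DMSO negative control.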
# [19] = ATG_Oct_MLP_CIS: Attagene CIS-FACTORIAL HepG2 Assay for human Octamer-Binding Transcription Factor (Oct) (AID 2282993); conditions: HepG2 Attagene cis-factorial Oct reporter, mRNA; actives raise or lower the signal
# How it was run: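 Read-out: reporter mRNA via RT-PCR plus capillary electrophoresis of 6-FAM-labelled fragments. Transiently transfected HepG2, 24 h exposure, endogenous TF activity on cis elements. Gain or loss of signal fitted relative to DMSO.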
# [20] = biological target: human RAR-related Orphan Receptor gamma (RORg), RORC (gene 6097) (UniProt P51449); assay: ATG_RORg_TRANS: Attagene TRANS-FACTORIAL HepG2 Assay for human RAR-related Orphan Receptor gamma (RORg) (AID 2283011; active = hit-call score of the fitted dose curve at least 0.9, where 1 is the maximum)
# How it was run: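 Transient MRTU transfection of HepG2 (TRANS format, exogenous NR-Gal4 chimera). 24 h dosing. Total RNA → oligo(dT) RT → PCR → 6-FAM labelling → HpaI cut → CE. Gain vs DMSO.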
structure (smiles),measurement,setting,value
CCNc1nc(N)nc(Cl)n1,outcome,[1],inactive
same,outcome,[2],inactive
same,outcome,[3],inactive
same,outcome,[4],inactive
same,outcome,[5],inactive
same,outcome,[6],inactive
same,outcome,[7],inactive
same,outcome,[8],inactive
same,outcome,[9],inactive
same,outcome,[10],inactive
same,outcome,[11],inactive
same,outcome,[12],inactive
same,outcome,[13],inactive
same,outcome,[14],inactive
same,outcome,[15],inactive
same,outcome,[16],inactive
COC(=O)c1c(Cl)nn(C)c1S(=O)(=O)NC(=O)Nc1nc(OC)cc(OC)n1,outcome,[1],inactive
same,outcome,[2],inactive
same,outcome,[3],inactive
same,outcome,[4],inactive
same,outcome,[5],inactive
same,outcome,[6],inactive
same,outcome,[7],inactive
same,outcome,[8],inactive
same,outcome,[9],inactive
same,outcome,[10],inactive
same,outcome,[11],inactive
same,outcome,[14],inactive
same,outcome,[17],inactive
same,outcome,[15],inactive
same,outcome,[18],inactive
same,outcome,[16],inactive
CCSC(=O)N(CC(C)C)CC(C)C,outcome,[1],inactive
same,outcome,[2],inactive
same,outcome,[3],inactive
same,outcome,[19],inactive
same,outcome,[4],inactive
same,outcome,[5],inactive
same,outcome,[6],inactive
same,outcome,[7],inactive
same,outcome,[8],inactive
same,outcome,[11],inactive
same,outcome,[12],inactive
same,outcome,[14],inactive
same,outcome,[17],inactive
same,outcome,[20],inactive
CCOC(=O)NCCOc1ccc(Oc2ccccc2)cc1,outcome,[1],inactive
same,outcome,[2],inactive
same,AC50,[3],13.1 µM (active)
same,AC50,[19],14 µM (active)
same,outcome,[4],inactive
same,outcome,[5],inactive
same,AC50,[6],30.4 µM (active)
same,outcome,[7],inactive
same,outcome,[8],inactive
same,outcome,[9],inactive
same,outcome,[10],inactive
same,outcome,[11],inactive
same,outcome,[12],inactive
same,outcome,[13],inactive
same,AC50,[14],20 µM (active)
same,AC50,[17],19.3 µM (active)
same,outcome,[15],inactive
same,outcome,[18],inactive
c1ccc2[nH]c(-c3cscn3)nc2c1,outcome,[1],inactive
same,outcome,[2],inactive
same,AC50,[3],149 µM (active)
same,outcome,[3],inactive
same,outcome,[19],inactive
same,outcome,[5],inactive
same,outcome,[6],inactive
same,outcome,[7],inactive
same,outcome,[8],inactive
same,outcome,[9],inactive
same,outcome,[10],inactive
same,outcome,[11],inactive
same,outcome,[12],inactive
same,outcome,[13],inactive
same,outcome,[14],inactive
same,outcome,[17],inactive
same,outcome,[15],inactive
same,outcome,[20],inactive
CCCOC(=O)c1ccc(C(=O)OCCC)nc1,outcome,[1],inactive
same,outcome,[2],inactive
same,outcome,[3],inactive
same,outcome,[4],inactive
same,outcome,[5],inactive
same,outcome,[6],inactive
same,outcome,[7],inactive
same,outcome,[8],inactive
same,outcome,[9],inactive
same,outcome,[10],inactive
same,outcome,[11],inactive
same,outcome,[12],inactive
same,outcome,[13],inactive
same,outcome,[14],inactive
same,outcome,[17],inactive
same,outcome,[15],inactive
same,outcome,[18],inactive
same,outcome,[16],inactive
COc1nc(C)nc(NC(=O)NS(=O)(=O)c2ccccc2OCCCl)n1,outcome,[1],inactive
same,outcome,[2],inactive
same,AC50,[3],6.85 µM (active)
same,outcome,[3],inactive
same,outcome,[19],inactive
same,outcome,[4],inactive
same,outcome,[5],inactive
same,outcome,[6],inactive
same,outcome,[7],inactive
same,outcome,[8],inactive
same,outcome,[10],inactive
same,outcome,[11],inactive
same,outcome,[14],inactive
same,outcome,[17],inactive
same,AC50,[15],40 µM (active)
same,outcome,[15],inactive
same,outcome,[18],inactive
